Only a selection was taken, and hits are over-represented in it overall.
15-hLO-2 inh: qHTS Assay for Inhibitors of 15-hLO-2 (15-human lipoxygenase 2) | Potency, µM (titrated, usually from 57.1 µM), for inactives: at the top dose activity change, negative = inhibition, most hits filed as inhibitors | purified 15hLO-2, xylenol orange hydroperoxide absorbance | Polyunsaturated fatty acid lipoxygenase ALOX15B (Homo sapiens), O15296 | 110,000 tested, 0.56% active; further: potency means the concentration at half of the fitted maximal effect; nearly all actives have a fitted effect of over 60% in size
Target sequence (O15296 whole entry, looked up): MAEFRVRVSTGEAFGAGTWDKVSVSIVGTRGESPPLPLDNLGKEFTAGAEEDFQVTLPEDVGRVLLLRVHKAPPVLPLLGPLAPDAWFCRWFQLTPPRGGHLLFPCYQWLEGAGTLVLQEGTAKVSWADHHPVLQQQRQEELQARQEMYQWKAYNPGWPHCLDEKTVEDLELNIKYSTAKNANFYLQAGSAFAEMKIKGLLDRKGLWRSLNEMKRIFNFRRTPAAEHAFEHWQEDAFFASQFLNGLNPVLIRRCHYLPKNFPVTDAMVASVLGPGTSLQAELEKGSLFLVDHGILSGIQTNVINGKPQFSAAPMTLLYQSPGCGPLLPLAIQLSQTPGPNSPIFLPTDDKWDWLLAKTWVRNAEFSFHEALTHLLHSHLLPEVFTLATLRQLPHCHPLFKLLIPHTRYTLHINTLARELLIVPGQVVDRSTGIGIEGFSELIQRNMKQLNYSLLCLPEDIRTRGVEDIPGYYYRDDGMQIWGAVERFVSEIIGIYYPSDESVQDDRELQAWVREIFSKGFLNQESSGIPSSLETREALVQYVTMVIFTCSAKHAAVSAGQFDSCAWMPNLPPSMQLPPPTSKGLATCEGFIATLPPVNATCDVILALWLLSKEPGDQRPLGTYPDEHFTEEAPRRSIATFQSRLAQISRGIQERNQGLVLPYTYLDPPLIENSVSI
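Purified human 15hLO-2 (50 nM final) preincubated with compounds 15 min at room temperature in 25 mM Hepes pH 7.5, 0.01% Triton X-100, then 45 uM arachidonic acid added for 90 min; hydroperoxide detected via ferrous/xylenol orange, 573/405 nm absorbance ratio.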
IMPase inh: qHTS Assay for Identifying the Cell-Membrane Permeable IMPase Inhibitors. Inositol monophosphatase 1 (Rattus norvegicus), P97697. CHO-M1 cells, IP1 accumulation, HTRF TR-FRET ratio. inhibition (IP1 accumulation), % at 46.1 µM. 120,000 tested, under 10 active. AID 901, 2007; active means well fitted curve in the direction sought with a large enough effect in the signal ratio, not every such curve was filed as active; inconclusive means small, poorly fitted or top-dose-only effect, or a change in a side signal; inactive means no such curve, though single readings can be large or run the other way; the % refers to the signal ratio;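 further: cells stimulated with carbachol in lithium chloride buffer; plate controls were DMSO basal wells for no effect and reference inhibitor wells for full effect; higher means more IMPase inhibition seen as more IP1 and lower FRET ratio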
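Elevated IP1 in lysates lowers TR-FRET signal (665/620 ratio and 620 channel reported). Cells were CHO-M1, given carbachol (50 uM as added) plus 50mM LiCl, pH 7.4, 30 min, 37C; compounds titrated up to 46 uM; AC50 by Hill equation.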
ALOX12 inhib: qHTS Assay for Inhibitors of 12-hLO (12-human lipoxygenase); 150,000 tested, 0.12% active; purified 12-hLO, xylenol orange hydroperoxide absorbance; Potency, µM (series often up to 57.1 µM), without a hit: at the highest dose activity change, negative = inhibition, usual class: inhibitors; further: potency means the concentration at half of the fitted maximal effect; nearly all actives have a fitted effect of over 55% in size
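Lipoxygenase turnover measured by absorbance at 573 and 405 nm after Fe-XO development. Human 12hLO 150 nM, arachidonate 40 uM, pH 7.0 Hepes buffer with detergent; 15 min compound preincubation, 30 min reaction.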
PNC assembly inh: High Content Assay for Compounds that inhibit the Assembly of the Perinucleolar Compartment; PC3M PTB-GFP, PNC prevalence imaging, 16 h; active compounds read low; activity change (PNC), negative = inhibition, % at 10 µM; 140,000 tested, 3.1% active;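 active means readout at or below -70, meaning at least 70% loss of cells showing the perinucleolar compartment, a nuclear body marking cancer cells; inconclusive means readout between -30 and a set limit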;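 further: plate controls were DMSO wells for no effect and camptothecin positive control wells for full effect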
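Read-out is percentage of cells bearing a perinucleolar compartment, from automated 20x imaging of fixed, Hoechst-stained PC3M PTB-GFP cells. Cells were seeded 4 h, then exposed 16 h to compound (23 nl of library stock) in duplicate plates.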
IMPase Li inh: qHTS Assay for Identifying the Cell-Membrane Permeable IMPase Inhibitors: Potentiation with Lithium | AID 1457, 2008 | CHO-M1 cells, IP1 TR-FRET (IP-One), carbachol + lithium | Potency, µM (top dose mostly 59.4 µM), inactives show at the highest dose activity, negative = IMPase inhibition, hits mostly inhibitors | 210,000 tested, 0.35% active;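 further: IP1 builds up when IMPase is blocked and the TR-FRET signal falls; potency means the concentration at half of the fitted maximal effect; plate controls were basal vehicle for no effect and high inhibitor control for full effect; nearly all actives have a fitted effect of over 50% in size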
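Lithium-sensitised IP1 accumulation assay; M1-expressing CHO cells treated 30 min at 37C with compound. Competitive antibody detection by time-resolved FRET followed a 10 min room-temperature lysis step.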
Starred values were filed as active, the others as inactive; ? = inconclusive; · = no result shown; ! = not active in a repeat; [ ] = dose if it differs, or a comment. Unless noted, the call rests on the fitted dose curve; in most records, active means well fitted curve in the direction sought with a large enough effect; inconclusive means small, poorly fitted or top-dose-only effect, or another doubt; inactive means no such curve, though single readings can be large; an effect the other way counts as inactive or inconclusive. Unless noted, on the % scale 0 is the no-effect control and ±100 the full control effect.

SMILES | 15-hLO-2 inh | IMPase inh | ALOX12 inhib | PNC assembly inh | IMPase Li inh
CCOc1ccc2[nH]c(=O)c(CN(CCO)Cc3nnnn3CCc3ccccc3)cc2c1 | -5% | -3 | -8% | -85* | 7%[38.3 µM]
Nc1ccc(-c2nc3ccc(-c4nc5ccc(N)cc5[nH]4)cc3[nH]2)cc1 | 15%[0.0915 µM] | ? | 0%[0.00818 µM] | · | 10µM*!
O=C1CC(c2cc(Br)ccc2F)c2cc3c(cc2N1)CCC3 (stereo not given) | -2% | -2 | -3% | -97* | 8%[38.3 µM]
O=C(CSc1nc2ccccc2o1)Nc1cc(C(F)(F)F)ccc1N1CCOCC1 | -1% | 10 | -4% | 26 | 28%[38.3 µM]
Fc1ccc(Nc2nc(-c3ccoc3)nc3ccccc23)cc1 | 29% | · | · | · | 13%
O=C(COC(=O)c1cccc(S(=O)(=O)N2CCOCC2)c1)Nc1ccc2c(c1)OCO2 | 1% | -5 | -6% | -100* | -8%[38.3 µM]
COC(=O)N[C@H](CC(C)=O)c1ccccc1 | · | · | -3% | -99* | -4%
COc1ccc(CCNC(=O)CN(C)S(=O)(=O)c2ccc(Br)s2)cc1OC | · | · | -5% | -83* | -1%
CCOC(=O)C1Cn2c(nc3c(c2=O)C2(CCCC2)Cc2ccccc2-3)S1 (stereo not given) | 6% | 4 | -9% | -103* | 10%[38.3 µM]
O=c1[nH]c(SCc2nc3ccccc3n2Cc2ccccc2)nc2ccccc12 | -5% | 17 | -5% | 32 | 7.9µM*
COc1ccc(/C=C/C(=O)c2ccc(O)cc2)cc1COc1ccc(F)cc1 | -4% | 3 | -23% | ? | ·
Cc1cc(C)cc(-n2ccnc2SCC(=O)Nc2ccc3c(c2)OCCO3)c1 | 5% | ? | -2% | -85* | 31%[38.3 µM]
CCCCc1nc2c(c3c1C[C@H](C)OC3)CN(S(=O)(=O)c1ccccc1C(=O)OC)CC2 | · | · | -2%[11.4 µM] | · | 7%
Cc1ccc([N+](=O)[O-])c(N)c1 | -9% | · | 3% | · | 6%
COc1ccc(Oc2ccc(/C=C/C(=O)c3ccc(O)cc3)cc2[N+](=O)[O-])cc1 | · | · | 3% | -113* | 16%
CCc1c(C)nc2nc(-c3ccccc3)nn2c1NCc1ccc(C)cc1 | · | -13 | · | · | ·
Cc1cccc(C2=N[C@@H](Cc3ccccc3)CO2)c1 | 14%[0.0915 µM] | · | 1%[0.00818 µM] | · | 2%
CC#CCN1c2ccccc2[C@]23C[C@@H](C(=O)OC)N(S(=O)(=O)CCCC)C2=NC(C(=O)OC)=C(C(=O)OC)[C@H]13 | · | · | 0%[11.4 µM] | · | 5%
CCOc1ccc(Cl)cc1S(=O)(=O)n1cnc2ccccc21 | -2% | 0 | 0% | ? | 1%[38.3 µM]
CCOCC(=O)Nc1ccc(S(=O)(=O)N2CCOCC2)cc1 | -3% | -7 | 2% | -28 | 2%
Cc1ccc(S(=O)(=O)n2ccc(-c3cccc(OCc4c(F)cccc4Cl)c3)n2)cc1 | -4% | 6 | -6% | 52 | -6%[38.3 µM]
O=C(/C=C/c1ccc(Br)cc1)c1ccc(NC2=NCCCS2)cc1 | · | · | -23% | -93* | -17%
CCCN1C(=O)c2cccc3c(N4CCCCC4)ccc(c23)C1=O | · | · | 0% | -88* | 1%
Cc1cc(NC(=O)CSc2ccccc2)no1 | 1% | 0 | -5% | 7 | -2%[38.3 µM]
CC1=C(/C=C/C(C)=C/C=C/C(C)=C\C=O)C(C)(C)CCC1 | -24% | · | -2% | · | -1%
SMILES | 15-hLO-2 inh | IMPase inh | ALOX12 inhib | PNC assembly inh | IMPase Li inh
COc1ccccc1Cn1c(=O)c2ccccc2n2c(SCC(=O)N3CCCCC3)nnc12 | · | ? | -3% | ? | 10µM*
COc1ccc2c(c1OC)OCC(c1ccc(OC)c(OC)c1OC)C2 (stereo not given) | 0% | · | 6% | · | 4%
CCCCn1nnc(NC(=O)c2sc3cc(Cl)ccc3c2Cl)n1 | -5% | ? | -14% | -4 | 10µM*
CCOC(=O)N1CCN(C(=O)c2ccc3c(=O)n(Cc4ccc(Cl)cc4)c(=S)[nH]c3c2)CC1 | -8% | -4 | -10% | 16 | 7%[38.3 µM]
CN(C)C(=O)N1CCN(C(=O)N2CCOCC2)CC1 | · | -1 | -3% | -100* | 9%
COc1cccc(NC(=O)CN2C(=O)c3cccc4cccc2c34)c1 | · | -5 | · | · | ·
CCCCOc1ccc(C2c3c(oc4ccc(C)cc4c3=O)C(=O)N2CCCN(C)C)cc1OCC (stereo not given) | · | -1 | · | · | ·
COc1ccc(-n2c(SCCC(C)C)nc3sc4c(c3c2=O)CC(C(C)C)OC4)cc1 (stereo not given) | · | -3 | · | · | ·
CCN(CC)C(=O)C1CCCc2c1[nH]c1ccc(Cl)cc21 (stereo not given) | · | 0 | 2% | -93* | 10%
COc1ccc(CN(Cc2cccnc2)C(=S)NCCc2ccccc2)cc1OC | · | 5 | 7% | -106* | 31%[38.3 µM]
COc1ccc(NC(=S)NCCc2ccc(Cl)cc2)c(OC)c1 | 25µM* | ? | ? | 8 | -9%[38.3 µM]
Cc1ccc(Nc2nc3ccccc3c3nncn23)cc1C | · | 3 | · | · | ·
COc1ccc(-c2nc3cnc(N4CCOCC4)nc3n(Cc3cccs3)c2=O)cc1 | 0% | · | · | · | 2µM*
O=C(c1ccc(S(=O)(=O)c2ccc(F)cc2)c([N+](=O)[O-])c1)N1CCCCCC1 | · | 7 | -3% | -119* | 15%
COC(=O)CSc1nnc(C)n1-c1ccc(C)cc1 | -8% | -6 | 2% | -19 | 20%[38.3 µM]
COc1ccc(Cl)cc1C(=O)Nc1nc2ccc(S(C)(=O)=O)cc2s1 | · | · | · | · | 13µM*
Cc1cc(NC(=O)CSc2nc3ccccc3c(=O)n2-c2ccccc2)no1 | -9% | 3 | -3% | ? | 7.1µM*
CCCCC/C=C\C\C=C/C=C/C=C/[C@@H](SC[C@H](N)C(=O)O)[C@@H](O)CCCC(=O)O | · | · | · | · | -13%
COc1ccc(NC(=O)C2CCN(S(=O)(=O)c3ccc(OC)c(OC)c3)CC2)c(OC)c1 | -5% | -4 | -3% | -121* | -13%[38.3 µM]

Screening results (PubChem)
